# KLK7 zymogen act: proKLK7 (human) activation, primary screen; P49862; purified proKLK7, EDANS-DABCYL substrate fluorescence; 100% is mature enzyme control, 0% vehicle; activation, % at 7 µM; 370,000 tested, 0.9% active;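 active means activation above the mean of all tested compounds plus 3 SD, computed per campaign excluding outliers beyond control limits, cut at about 13% in these data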
# ADAM17 inh: ADAM17 inhibition, QFRET primary screen; P78536; recombinant ADAM17, EDANS/DABCYL FRET peptide cleavage; inhibition, % at 6.95 µM; 370,000 tested, 0.83% active; AID 720648;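 active means inhibition above the mean of compounds lying between control limits plus 3 SD, set per campaign, cut at about 8.5% in these data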;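 further: 0% = DMSO-only wells as the low control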
# Target sequence (P78536 215-824 limits assumed): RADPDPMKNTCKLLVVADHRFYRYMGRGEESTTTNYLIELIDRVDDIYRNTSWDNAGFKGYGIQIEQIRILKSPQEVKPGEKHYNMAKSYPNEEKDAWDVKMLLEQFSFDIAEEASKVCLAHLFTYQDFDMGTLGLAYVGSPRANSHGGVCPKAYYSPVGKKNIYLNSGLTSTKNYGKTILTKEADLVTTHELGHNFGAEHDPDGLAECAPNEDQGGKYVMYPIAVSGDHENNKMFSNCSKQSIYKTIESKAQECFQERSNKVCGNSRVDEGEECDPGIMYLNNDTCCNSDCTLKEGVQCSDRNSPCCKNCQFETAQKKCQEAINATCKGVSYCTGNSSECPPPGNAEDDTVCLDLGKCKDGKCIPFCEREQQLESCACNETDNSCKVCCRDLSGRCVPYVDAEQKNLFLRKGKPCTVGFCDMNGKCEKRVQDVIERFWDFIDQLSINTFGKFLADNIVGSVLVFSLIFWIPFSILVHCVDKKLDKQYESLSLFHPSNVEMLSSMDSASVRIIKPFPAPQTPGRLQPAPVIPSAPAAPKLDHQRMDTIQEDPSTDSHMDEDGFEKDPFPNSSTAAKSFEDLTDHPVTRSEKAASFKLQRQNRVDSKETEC
# PLC-beta3 inh: inhibitors of human phospholipase C beta3; Q01970; AID 720704; inhibition, % at 12.2 µM; Purified PLC-beta3, fluorogenic substrate, fluorescence; 370,000 tested, 0.18% active; in the data active means inhibition above about 11%;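 further: 0% = median of compound wells on plate and 100% = full blocker control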
# PLCg1 inh: inhibitors of human phospholipase C gamma1. P19174. purified PLC-gamma1, fluorogenic substrate, fluorescence. inhibition, % at 12.2 µM. 370,000 tested, 0.84% active; in the data active means inhibition above about 9.5%
# ADAM10 inh: ADAM10 inhibition, QFRET primary screen; O14672; recombinant ADAM10, EDANS/DABCYL FRET peptide cleavage, 3 h; inhibition, % at 7 µM; 370,000 tested, 0.62% active; AID 720582;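 active means inhibition above a per-campaign cutoff equal to the mean of compounds falling between control-based bounds plus 3 SD, cut at about 20% in these data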;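 further: 0% = DMSO wells while the 100% control is not disclosed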
# ADAM10 counter: ADAM10 inhibition, counter-screen for ADAM17 exosite hits; shares compounds with ADAM17 inh; recombinant ADAM10, EDANS/DABCYL FRET peptide cleavage, 3 h; inhibition, % at 6.95 µM; 2,900 tested, 47% active; AID 743256;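 active means mean inhibition over the triplicate runs exceeds the activity threshold set in the earlier primary screen, cut at about 20% in these data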;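 further: 0% = DMSO wells and 100% = marimastat wells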
# ADAM17 confirm: confirmation of inhibitors of human ADAM17; AID 743257; inhibition, % at 6.95 µM; 2,900 tested, 65% active; shares compounds with ADAM17 inh; recombinant ADAM17, EDANS/DABCYL QFRET peptide cleavage;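 active means mean inhibition across replicates above the hit cutoff set in the primary screen, cut at about 8.5% in these data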;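 further: 0% = DMSO wells and 100% = marimastat wells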
# * marks the source's active call; other numbers are inactive results; nt = no result shown. Rows were chosen to be rich in hits. Some 2.9% of all compounds tested hit in one or more screens of this group.
SMILES,KLK7 zymogen act,ADAM17 inh,PLC-beta3 inh,PLCg1 inh,ADAM10 inh,ADAM10 counter,ADAM17 confirm
CCOc1ccc(NC(=O)COC(=O)c2cc(S(=O)(=O)N3CCCC3)ccc2C)cc1,0,9.4*,2,8,5,16,7
CC(=O)N1c2ccc(S(=O)(=O)N3c4ccccc4CC3C)cc2CC1C (stereo unspecified),0,0,-7,2,14,nt,nt
Cn1cccc1/C=C1\SC(=S)N(NC(=O)c2ccc(F)cc2)C1=O,0,13*,-23,-8,15,8,4
CCOc1cc(N2CCOCC2)c(OCC)cc1NC(=O)c1nc2nc(C)cc(C)n2n1,0,0,1,0,5,nt,nt
C[C@H](CO)N1C[C@H](C)[C@@H](CN(C)C(=O)Nc2ccc(C(F)(F)F)cc2)Oc2ccc(NC(=O)Cc3ccccc3)cc2C1=O,1,16*,3,3,16,17,9.6*
CCn1c2c(c3cc(Br)ccc31)CCC/C2=N\O,-1,9.5*,-2,6,16,0,6
O=C(c1ccc(F)cc1)N1CCN(c2ccccn2)CC1,0,-1,-7,0,-3,nt,nt
COc1ccc(-n2c(=S)[nH]c3cc(C(=O)O)ccc3c2=O)cc1,-1,-11,-3,-3,-37,nt,nt
C[C@H](O)[C@@H]1CN2CCc3c([nH]c4ccccc34)[C@@H]2C[C@@H]1N(C)C(=O)NC1CCCCC1,3,-15,-109,-93,-54,nt,nt
COC(=O)[C@H](CC(C)C)N1Cc2nnn(Cc3ccc(C)cc3)c2-c2cc(F)ccc2S1(=O)=O,1,10*,0,6,14,18,14*
CCN(CC)C(=O)CN(c1cc2c(cc1OC)oc1ccccc12)S(=O)(=O)c1ccc(C)cc1,0,16*,4,6,19,0,8
Clc1ccsc1-c1csc(-c2cccnc2)n1,0,-7,-7,-6,-19,nt,nt
O=C(Nc1ccc2c(c1)OCO2)C1Cc2c(-c3ccccc3Oc3ccccc3)ccnc2O1 (stereo unspecified),0,8.9*,-1,-3,4,20*,9.7*
COc1ccccc1N=C1SCC(=O)N1Cc1ccco1,0,8.9*,2,7,-2,5,4
CCOC(=O)C1=C(COC(=O)C2CC(=O)N(c3ccc(C)cc3)C2)NC(=O)NC1C (stereo unspecified),-1,-4,-10,2,-2,nt,nt
Cc1cc(C(=O)CN2C(=O)NC(Cc3c[nH]c4ccccc34)C2=O)c(C)n1C (stereo unspecified),1,-3,-3,-3,2,nt,nt
CC(C)CC(=O)c1c(O)cc(O)c2c1OC1=C(C(=O)C(C)(C)C(=O)C1(C)C)C2CC(C)C (stereo unspecified),0,9.2*,2,-4,10,13,8
C=C(C)CN1CCN(S(=O)(=O)c2ccc(C)c(N(C)S(=O)(=O)c3ccc(C)cc3)c2C)CC1,0,10*,1,2,6,14,11*
COc1ccc2oc(=O)c(C(=O)N3CCN(c4ccccc4)CC3)cc2c1,1,-12,-28,-22,-27,nt,nt
COc1cccc(CN(Cc2ccco2)S(=O)(=O)c2ccc(S(=O)(=O)NCc3ccccc3)cc2)c1OC,1,14*,4,9,39*,43*,24*
O=C(NCC(=O)N(c1ccccc1)C(C(=O)NC1CCCCC1)c1cccnc1)c1cccs1 (stereo unspecified),0,-6,3,0,-2,nt,nt
Cc1ccc(NC(=O)COC(=O)Cc2c[nH]c3ccccc23)cc1C,0,14*,-3,8,12,2,5
COc1ccc(-c2cc(-c3n[nH]c(=S)n3-c3cc(OC)ccc3OC)[nH]n2)cc1,0,9.5*,5,4,16,23*,13*
COc1cc(OC)cc(C(=O)NC2CCN(CC(=O)Nc3cccc4ccccc34)CC2)c1,1,12*,9,4,12,-5,2
CCOc1ccc(S(=O)(=O)c2ccc(C)cc2)c2c1no[n+]2[O-],0,11*,-2,2,7,2,5
SMILES,KLK7 zymogen act,ADAM17 inh,PLC-beta3 inh,PLCg1 inh,ADAM10 inh,ADAM10 counter,ADAM17 confirm
CCC(C(=O)O)N1C(=O)/C(=C/c2cccn2C)SC1=S (stereo unspecified),0,8.8*,-10,3,19,17,12*
CCn1nc(C)c(C(=O)Nc2cc(Oc3ccc(Cl)cc3)cc([N+](=O)[O-])c2)c1C,0,13*,-2,9,15,39*,18*
COc1ccc(NC(=O)c2ccc[n+]([O-])c2)cc1,1,0,-3,0,6,nt,nt
O=C(CN1CCN(CN2C(=O)NC3(CCCCCC3)C2=O)CC1)Nc1cccc(F)c1,0,-7,-5,4,-8,nt,nt
Cc1cccc(C(=O)NC(=S)N2CCN(C)CC2)c1,0,-3,0,-2,-5,nt,nt
COc1ccc(S(=O)(=O)Nc2ccc3c(c2)C(=O)N([C@H](C)CO)C[C@H](C)[C@@H](CN(C)C(=O)Nc2ccc(C(F)(F)F)cc2)OCCCC[C@H](C)O3)cc1,1,10*,-1,0,13,39*,21*
C[C@H](NC(=O)C(c1ccccc1)c1ccccc1)c1ccccc1,-1,4,-1,6,12,nt,nt
CCSc1nnc(NC(=O)C2CCN(S(=O)(=O)c3cc(C(F)(F)F)ccc3Cl)CC2)s1,0,1,5,4,6,nt,nt
C=CCN1C(=O)[C@@H](CC(=O)NCc2cccc3ccccc23)[C@]2(C(=O)OCC)CCCCC/C=C/12,0,11*,6,3,8,8,5
COc1ccc(NC(=O)c2ccccc2NC(=O)c2ccccc2C(=O)O)c(OC)c1,0,-27,-37,-16,-37,nt,nt
CC(C)COc1cccc(C(=O)Nc2cc(S(=O)(=O)N3CCOCC3)ccc2N2CCCC2)c1,0,11*,-20,-7,-6,21*,11*
O=C1/C(=C\c2cccc(O)c2)SC(=S)N1Cc1ccccc1,0,8.8*,-7,6,10,13,6
CN(Cc1ccc(F)cc1)C(=O)c1cccc(NS(=O)(=O)c2ccccc2)c1,1,-4,-6,1,-7,nt,nt

# High-throughput results deposited in PubChem BioAssay by The Scripps Research Institute Molecular Screening Center.
